Screening data (PubChem)
This is a sample that favours compounds with a hit; in the whole collection about 27% have one here.
CYP2C9 inh: human CYP2C9 inhibition. CYP2C9 Supersomes, luciferin-H conversion, luminescence. P11712. AID 777. inhibition, % at 5 µM. hit rate 20% among 96,000;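 active means blocking of liver enzyme CYP2C9 beyond about 50% at 5 µM, limit read from the data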
Cav32 inh: blocks human Cav3.2 T-type calcium channel; O95180; Cav3.2-expressing cells, Fluo-4 calcium fluorescence FDSS; hits give low values; B-score at 10 µM; hit rate 4% among 100,000; AID 449739;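 active means single-dose well whose peak fluorescence ratio is a statistical outlier from its plate by either plate-standardised score or position-corrected B-score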
CYP2C19 activ: cytochrome P450 2C19 (human) activation; P33261; recombinant CYP2C19, luciferin-H EGE luminescence; hits give high values; 0 = fully inhibited enzyme, 1 = untreated enzyme; activation factor at 5 µM; 96,000 tested, under 10 active;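 active means activation factor of at least 2 at 5 µM in the primary screen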
Target sequence (P33261 whole entry, looked up): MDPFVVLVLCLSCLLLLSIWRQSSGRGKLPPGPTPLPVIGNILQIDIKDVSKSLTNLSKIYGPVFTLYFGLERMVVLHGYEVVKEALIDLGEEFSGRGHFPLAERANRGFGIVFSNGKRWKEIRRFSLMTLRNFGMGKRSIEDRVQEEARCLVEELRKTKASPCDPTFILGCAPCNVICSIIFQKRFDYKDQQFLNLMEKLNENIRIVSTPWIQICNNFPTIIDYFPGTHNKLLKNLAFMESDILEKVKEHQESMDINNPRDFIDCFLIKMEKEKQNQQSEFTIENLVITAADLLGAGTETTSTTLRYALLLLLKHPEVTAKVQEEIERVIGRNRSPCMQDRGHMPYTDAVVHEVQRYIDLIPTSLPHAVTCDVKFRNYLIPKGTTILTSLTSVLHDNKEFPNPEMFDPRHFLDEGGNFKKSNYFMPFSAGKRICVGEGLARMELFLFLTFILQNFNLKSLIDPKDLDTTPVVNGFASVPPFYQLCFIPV
CYP2C9 act: activators of human CYP2C9; activation factor at 5 µM; AID 1024; hit rate 1.4% among 96,000; recombinant CYP2C9, luciferin-H conversion, luminescence; hits give high values; factor 1 = untreated enzyme, 0 = blocked; P11712;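 active means activation factor of 2 or more for CYP2C9 at a 5 µM dose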
CYP2C19 inhib: inhibitors of human CYP2C19; CYP2C19 Supersomes, luciferin-H EGE luminescence, 30 min; inhibition, % at 5 µM; hit rate 21% among 96,000; AID 778;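 active means CYP2C19 inhibition above a set limit at 5 µM in the primary screen, cut at about 50% in these data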
A number is an active result.

For O=C(OCn1nnc2ccccc2c1=O)c1cccnc1 the results were CYP2C9 inh inactive, Cav32 inh inactive, CYP2C19 activ inactive, CYP2C9 act inactive and CYP2C19 inhib inactive.
`C/C=C(\C)C(=O)Nc1cccc(C2=NOC3(C2)C[C@H](C(N)=O)N(C(=O)C(c2ccccc2)c2ccccc2)C3)c1` (stereo not given in full) gave Cav32 inh inactive.
O=C(CC1CCCCC1)OCn1nnc2ccccc2c1=O was read as CYP2C9 inh inactive, Cav32 inh inactive, CYP2C19 activ inactive, CYP2C9 act inactive and CYP2C19 inhib 69.
For CCCCCc1nc2sc3c(c2c(=O)n1N)CCC3 the results were Cav32 inh inactive.
Screening COc1ccc(-c2[nH]ncc2-c2ccc3c(c2)OCCO3)c(O)c1 returned CYP2C9 inh 66, Cav32 inh inactive, CYP2C19 activ inactive, CYP2C9 act inactive and CYP2C19 inhib 61.
`Cc1noc(C)c1C(=O)N1CCC(Cc2ccccc2)CC1` gave CYP2C9 inh 73.4, Cav32 inh inactive, CYP2C19 activ inactive, CYP2C9 act inactive and CYP2C19 inhib 98.8.
`Clc1ccccc1-c1nnc2sc(-c3ccco3)nn12` gave CYP2C9 inh inactive, Cav32 inh inactive, CYP2C19 activ inactive, CYP2C9 act inactive and CYP2C19 inhib 69.3.
For O=C1NC(Nc2nccs2)(C(F)(F)F)C(=O)N1CCc1ccccc1 (stereo not given) the results were CYP2C9 inh 85, Cav32 inh inactive, CYP2C19 activ inactive, CYP2C9 act inactive and CYP2C19 inhib 89.
`Nc1c(C(=O)Nc2ccc3c(c2)OCCO3)nnn1CCc1ccccc1` gave CYP2C9 inh 79.4, Cav32 inh inactive, CYP2C19 activ inactive, CYP2C9 act inactive and CYP2C19 inhib 57.3.
For COCCn1c(SCC(=O)Nc2cc(C)on2)nnc1-c1c[nH]c2ccccc12 the results were CYP2C9 inh 75, Cav32 inh inactive, CYP2C19 activ inactive, CYP2C9 act inactive and CYP2C19 inhib 55.
For Cc1ccc(N=Cc2nc(-c3ccco3)oc2O)cc1 the results were CYP2C9 inh 56, Cav32 inh inactive, CYP2C19 activ inactive, CYP2C9 act inactive and CYP2C19 inhib inactive.
Cc1ccc(N(c2ncnc(N)c2[N+](=O)[O-])C2CCCCC2)cc1 was read as CYP2C9 inh inactive, Cav32 inh inactive, CYP2C19 activ inactive, CYP2C9 act inactive and CYP2C19 inhib inactive.
For CC1=CCC(C(=O)O)(C(=O)N/N=C/c2cccs2)C(c2ccc(Cl)cc2)C1 (stereo not given) the results were CYP2C9 inh inactive, Cav32 inh inactive, CYP2C19 activ inactive, CYP2C9 act inactive and CYP2C19 inhib inactive.
C=CCOC(=O)C1=C[C@@H](c2ccc(C(F)(F)F)cc2)[C@H](CCCO)[C@@H](OCC)O1 was read as Cav32 inh inactive.
`O=C(O)c1cc(S(=O)(=O)N2CCCCCC2)ccc1Cl` gave CYP2C9 inh inactive, Cav32 inh inactive, CYP2C19 activ inactive, CYP2C9 act inactive and CYP2C19 inhib inactive.
`CSCc1c(C(=O)NC2CCCc3ccccc32)oc2ccccc12` (stereo not given) gave CYP2C9 inh 55, Cav32 inh inactive, CYP2C19 activ inactive, CYP2C9 act inactive and CYP2C19 inhib inactive.
Screening Cc1cccc(C(=O)NCCN2CCN(c3ccccc3)CC2)c1 returned CYP2C9 inh inactive, Cav32 inh inactive, CYP2C19 activ inactive, CYP2C9 act inactive and CYP2C19 inhib inactive.
O=c1c2ccccc2nc2n1C(CSCc1ccc(Cl)cc1Cl)CS2 (stereo not given) was read as CYP2C9 inh inactive, Cav32 inh inactive, CYP2C19 activ inactive, CYP2C9 act inactive and CYP2C19 inhib 64.
`Cc1oc2c(C)c3oc(=O)c4c(c3cc2c1C)CCC4` gave CYP2C9 inh inactive, Cav32 inh inactive, CYP2C19 activ inactive, CYP2C9 act inactive and CYP2C19 inhib 80.
For Cc1cc(C)cc(N(CC(=O)NC2CCC(C)CC2)S(=O)(=O)c2c(C)noc2C)c1 (stereo not given) the results were CYP2C9 inh inactive, Cav32 inh inactive, CYP2C19 activ inactive, CYP2C9 act inactive and CYP2C19 inhib inactive.
c1ccc2sc(SN3CCOCC3)nc2c1 was read as CYP2C9 inh inactive, Cav32 inh inactive, CYP2C19 activ inactive, CYP2C9 act inactive and CYP2C19 inhib 81.8.
`CCCNC(=O)NCCc1c(C)[nH]c2ccccc12` gave CYP2C9 inh inactive, Cav32 inh inactive, CYP2C19 activ inactive, CYP2C9 act 2.5 and CYP2C19 inhib inactive.
CC1Cc2nc(SCC(=O)N3CCc4ccccc43)n(C)c(=O)c2S1 (stereo not given) was read as CYP2C9 inh 93, CYP2C19 activ inactive, CYP2C9 act inactive and CYP2C19 inhib inactive.
`CCCCS(=O)(=O)/C=C\C=C/S(=O)(=O)CCCC` gave CYP2C9 inh inactive, CYP2C19 activ inactive, CYP2C9 act inactive and CYP2C19 inhib inactive.
For O=C(c1ccncc1)c1ccc(Br)cc1 the results were CYP2C9 inh 62, Cav32 inh inactive, CYP2C19 activ inactive, CYP2C9 act inactive and CYP2C19 inhib inactive.
CC(C)Oc1ccc(/C=N/NC(=O)C2CCCN2S(=O)(=O)c2ccc(Cl)cc2)cc1 (stereo not given) was read as CYP2C9 inh inactive, Cav32 inh -4.72, CYP2C19 activ inactive, CYP2C9 act inactive and CYP2C19 inhib inactive.
`Cc1cccc2cc(C(c3nnnn3C(C)(C)C)N(Cc3ccco3)CC3CCCO3)c(=O)[nH]c12` (stereo not given) gave CYP2C9 inh 56, Cav32 inh inactive, CYP2C19 activ inactive, CYP2C9 act inactive and CYP2C19 inhib inactive.
For Clc1ccc(-c2nnc3sc(-c4ccc(Br)o4)nn23)cc1 the results were CYP2C9 inh inactive, Cav32 inh inactive, CYP2C19 activ inactive, CYP2C9 act inactive and CYP2C19 inhib inactive.
`CC(=O)NC1(c2nnnn2CCOC(=O)Nc2ccc(Cl)cc2)CCCCC1` gave CYP2C9 inh 71, Cav32 inh inactive, CYP2C19 activ inactive, CYP2C9 act inactive and CYP2C19 inhib 95.
O=C(CSc1nc2ccccc2c(=O)n1NC(=O)Cc1ccccc1)NCCc1ccccc1 was read as CYP2C9 inh 93.9, Cav32 inh inactive, CYP2C19 activ inactive, CYP2C9 act inactive and CYP2C19 inhib inactive.
COc1cccc(C2=NOC(C(=O)NC3CCCCC3)C2)c1 (stereo not given) was read as CYP2C9 inh inactive, Cav32 inh inactive, CYP2C19 activ inactive, CYP2C9 act 2.9 and CYP2C19 inhib inactive.
`CCCN(CCC)C(=O)c1ccc2c(c1)OCO2` gave Cav32 inh inactive.
O=C(NCc1ccccc1)c1c(O)c2cccc3c2n(c1=O)CCC3 was read as CYP2C9 inh inactive, Cav32 inh inactive, CYP2C19 activ inactive, CYP2C9 act inactive and CYP2C19 inhib inactive.
Cn1c(SCC(=O)c2ccc3c(c2)OCO3)nnc1C1COc2ccccc2O1 (stereo not given) was read as CYP2C9 inh inactive, Cav32 inh inactive, CYP2C19 activ inactive, CYP2C9 act inactive and CYP2C19 inhib inactive.
For Cc1c(/C(Cc2ccccc2)=N/O)c2ccccc2n1C the results were Cav32 inh inactive.
